Source: PubChem BioAssay AID757 (NMMLSC, 2007)
In all, about 190,000 compounds went through this assay and about 520 (0.27%) were called active. About 2% were inconclusive and are not listed. The entries come from a sample that favours actives as a whole. A number with no mark means an inactive call.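 Rule for the calls: active = GTP binding activity at least 20 points away from the 100% control level, either lower or higher; inconclusive = compound flagged as likely green fluorescent, judged across all proteins; inactive = the rest.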

The compounds below were run against Ras-related C3 botulinum toxin substrate 1 (Homo sapiens) (UniProt P63000) (assay: wildtype Rac1 GTP binding modulators, primary screen, biochemical, GST-Rac1 beads, flow cytometry, multiplex (AID 757)). Details: fluorescent GTP binding, at 10 µM, actives lie on both sides, 0 = cold GTP competed, 100 = untreated.

In order of rising GTP binding activity (% of control):
1. CC(=O)c1ccc(-c2nnc(CCC(=O)N(C)Cc3cnc4ccccn34)o2)s1  92%
2. COc1cccc(-c2ccc(SCC(=O)N3CCN(c4ccccc4)CC3)nn2)c1  92%
3. O=C(O)/C=C/c1cn(-c2ccccc2)nc1-c1cccs1  94%
4. CCOc1ccc(N2CC(C(=O)NCCN3C(=O)S/C(=C\c4cccnc4)C3=O)CC2=O)cc1 (stereo unspecified)  95%
5. Cc1cc(C)cc(NC(=O)CSc2ccccc2)c1  95%
6. CC(Oc1ccc(Br)cc1Br)C(=O)NC1CCCC1 (stereo unspecified)  96%
7. COCCn1c(C)cc(C(=O)CSc2nc3ccccc3c(=O)n2C(C)COC)c1C (stereo unspecified)  97%
8. O=S(=O)(Nc1ccccn1)c1cccc(S(=O)(=O)c2ccc(Cl)cc2)c1  97%
9. O=c1cc(O)c(-c2cccc(C(F)(F)F)c2)c(Cl)[nH]1  97%
10. CC(=O)c1c(C)[nH]c(C(=O)Nc2cc(S(=O)(=O)N(C)C)ccc2C)c1C  97%
11. CN(C)c1ccc(C(=S)N2CCN(C(=S)Nc3ccc(Cl)cc3)CC2)cc1  98%
12. O=C(c1cn2ccccc2n1)N1CCc2c([nH]c3ccccc23)C1c1ccccn1 (stereo unspecified)  98%
13. O=C(Nc1ccccc1C(=O)N1CCOCC1)c1ccc(Cl)cc1  98%
14. COc1ccc(CC(NC(C)=O)C(=O)NC2CCN(C(=O)c3ccc(OC)c(OC)c3)CC2)cc1OC (stereo unspecified)  98%
15. CC1CCC(NC(=O)C2c3ccccc3C(=O)N2Cc2ccc3c(c2)OCO3)CC1 (stereo unspecified)  99%
16. O=C(OCC(=O)c1cccs1)c1ccc([N+](=O)[O-])o1  99%
17. Cn1c(=NC(=O)c2ccc3c(c2)OCCO3)sc2cc(S(C)(=O)=O)ccc21  100%
18. Cc1c(NC(=S)NC(=O)CCc2ccccc2)c(=O)n(-c2ccccc2)n1C  101%
19. CNC(=S)Nc1ccc([N+](=O)[O-])cc1  101%
20. O=C(CSc1ccccc1)Nc1ccc(NC(=O)c2ccco2)cc1  101%
21. CN(C)/N=C/c1cn(-c2ccccc2)nc1-c1cccnc1  101%
22. O=C(NCCCN1CCOCC1)c1ccc([N+](=O)[O-])cc1[N+](=O)[O-]  102%
23. O=C(CNC(=O)COc1ccccc1)NCCc1ccccn1  102%
24. O=C(/C=C\c1cn(-c2ccccc2)nc1-c1cccs1)N1CCOCC1  106%

For `O=C(O)/C=C/c1cn(Cc2ccccc2)nc1-c1cccs1`, the GTP binding activity (% of control) was 157% [activator] (active).
For `O=C(CSc1ccccc1)Nc1ccc(C(=O)Nc2cccc(O)c2)cc1`, the GTP binding activity (% of control) was 75% (active).
